Several values for one entry are separate records, joined by “and”; a condition that tells them apart may be missing. Equal values may be shown once.
Assays:
Assay type in all cases: functional
[1] = system: Plasmodium falciparum; assay: GSK_TCMDC: Inhibition of Plasmodium falciparum 3D7 in whole red blood cells, using parasite LDH activity as an index of growth. Test compounds present at 2uM
[2] = system: Plasmodium falciparum; assay: GSK_TCMDC: Inhibition of Plasmodium falciparum Dd2 in whole red blood cells, using parasite LDH activity as an index of growth. Test compounds present at 2uM
[3] = system: HepG2; assay: GSK_TCMDC: Percent inhibition of human HepG2 cell line. Test compounds present at 10uM.

Structure (SMILES) | Inhibition [1] | Inhibition [2] | Inhibition [3]
CN(C)CCCOc1ccc(CN2CCC(c3c[nH]c4ccc(NCC5CCCCC5)cc34)CC2)cc1.O=C(O)C(F)(F)F | 99% | 99% | 58%
CC[C@H]1CN2CC[C@@H]1C[C@H]2[C@H](O)c1cc(N2CCC(O)(c3ccccc3)CC2)nc2ccc(OC)cc12 | 100% | 98% | 14%
COCCNCc1ccc(-c2cccc(CN(C(=O)CCC3CCCC3)C3CCN(Cc4ccccc4)CC3)c2)cc1.O=C(O)C(F)(F)F | 91% | 86% | 50%
CCOC(=O)c1c(C)n(C2CCCCC2)c2cc(Br)c(O)cc12 | 98% | 71% | 1%
COc1cccc(C(=O)C2CC2CN2CC=C(c3c[nH]c4cccc(Br)c34)CC2)c1 (stereo not drawn) | 96% | 85% | 22%
COc1ccccc1CNCC(O)c1cc(C(F)(F)F)ccc1C(F)(F)F (stereo not drawn) | 100% | 95% | 10%
Cc1c2ccncc2c(C)c2c1[nH]c1ccccc12 [ELLIPTECINE] | 95% | 97% | 38%
Cc1ccc2c(C3=CCN(CCCCC4(C)C(=O)Nc5c(F)cccc54)CC3)c(C)[nH]c2c1 (stereo not drawn) | 95% | 89% | 5%
CN1CC[C@H](N(Cc2ccccc2F)c2ccc(C#N)c(Cl)c2)C1 | 88% | 68% | 18%
CC(Cc1ccc(OC2CCCCC2)cc1)NCC(O)c1cccc(Cl)c1.Cl (stereo not drawn) | 99% | 99% | 66%
COc1ccc(F)cc1-c1csc(N(c2ccc(F)cc2)C2CCNCC2)n1.O=C(O)C(F)(F)F | 94% | 0% | 15%
CC[C@H]1CN2CC[C@H]1C[C@H]2[C@H](O)c1cc(N2CCC3CCCCC3C2)nc2ccc(OC)cc12 (stereo partly drawn) | 100% | 99% | 50%
CN(c1cc(NC(=O)c2ccc(F)cc2)ccn1)C1CCN(Cc2cccc(F)c2)CC1.O=C(O)C(F)(F)F | 100% | 97% | 13%
Cc1cc(C2CCCCN2C)ccc1-c1ccc(C(=O)N2CCc3cc4c(cc32)C2(CCN(C)CC2)CO4)cc1.Cl (stereo not drawn) | 95% | 94% | 37%
Cc1cc2cc(CNCCc3ccccc3Br)ccc2nc1N.Cl | 98% | 91% | 31%
C=Cc1cc(OC)c2c(c1)c(=O)oc1c2cc(OC)c2c(O)ccc([C@H]3O[C@H]([C@H](C)O)[C@H](O)[C@H]3O)c21 | 95% | 41% | 33%
CS(=O)(=O)Nc1ccc2[nH]cc(C3CC4CCC(C3)N4CC3CCC(NC(=O)/C=C/c4ccc(Cl)c(Cl)c4)CC3)c2c1 (stereo not drawn) | 100% | 50% | 3%
FC(F)(F)c1cccc(N2CCC(CN3CCC(c4c[nH]c5ccccc45)CC3)CC2)n1.O=C(O)C(F)(F)F | 84% | 10% | 41%
COc1ccc2[nH]cc(C3CCN(Cc4ccc(NC(=O)c5ccc(-c6ccccc6)cc5)cc4)CC3)c2c1 | 100% | 72% | 24%
CCN(CC)CCOC(=O)C(OC)(c1ccccc1)c1ccccc1 | 97% | 6% | 0%
COc1ccc(CC(C)NCC(O)c2cccc(Cl)c2)cc1C (stereo not drawn) | 89% | 78% | 11%

Structure (SMILES) | Inhibition [1] | Inhibition [2] | Inhibition [3]
COc1ccc2[nH]cc(C3CC4CCC(C3)N4CCC3CCN(C(=O)/C=C/c4ccc(Cl)c(Cl)c4)CC3)c2c1 (stereo not drawn) | 100% | 80% | 38%
C#CCN1CCC2=C(C1)c1c(O)cc(C(C)C(C)CCc3ccc(F)cc3)cc1OC2(C)C (stereo not drawn) | 100% | 99% | 10%
CC[C@H]1CN2CC[C@H]1C[C@H]2[C@H](O)c1cc(-c2ccc(F)cc2)nc2ccc(OC)cc12.Cl | 99% | 98% | 34%
O=C(/C=C/c1ccc(F)c(C(F)(F)F)c1)N1CCC(CN2CCC(c3c[nH]c4ccccc34)CC2)CC1 | 98% | 1% | 23%
O=C(NC1CCC(CN2CCC(c3c[nH]c4ccccc34)CC2)CC1)NC12CC3CC(CC(C3)C1)C2 (stereo not drawn) | 96% | 46% | 37%
O=C(/C=C/c1ccc(Cl)c(Cl)c1)NC1CCC(CN2CCC(c3c[nH]c4ccccc34)CC2)CC1 (stereo not drawn) | 100% | 85% | 27%
COC(=O)c1ccc(CC(C)NCC(O)c2ccccc2Cl)cc1 (stereo not drawn) | 94% | 55% | 1%
CCCc1c(C(=O)NC2CCC(CN3CCC(c4c[nH]c5ccccc45)CC3)CC2)cnn1-c1c(Cl)cc(Cl)cc1Cl (stereo not drawn) | 100% | 49% | 41%
O=C(Nc1cc(C(F)(F)F)cc(C(F)(F)F)c1)N1CCC(CN2CCC(c3c[nH]c4ccccc34)CC2)CC1 | 100% | 99% | 42%
CC(C)CNCc1ccc(-c2cccc(CN(C(=O)NC3CCCCC3)C3CCN(Cc4ccccc4)CC3)c2)cc1.O=C(O)C(F)(F)F | 98% | 88% | 20%
Cc1[nH]c2c(C)cc(NS(C)(=O)=O)cc2c1C1CCN(CC2CCN(C(=O)/C=C/c3ccc(Cl)c(Cl)c3)CC2)CC1 | 100% | 99% | 33%
CC[C@H]1CN2CC[C@@H]1C[C@H]2[C@H](O)c1ccnc2ccc(Cl)cc12.Cl | 100% | 98% | 0%
CN1CC=C(C=Cc2c[nH]c3ccccc23)CC1 | 86% | 64% | 14%
CCCCCCC(C)c1cc(O)c2c(c1)OC(C)(C)c1ccncc1-2.Cl (stereo not drawn) | 100% | 61% | 0%
O=C(NC1CCN(CCc2c[nH]c3ccc(F)cc23)CC1)c1ncc(-c2ccccc2)[nH]1.O=C(O)C(F)(F)F | 100% | 69% | 0%
O=C(/C=C/c1ccc(Cl)c(Cl)c1)N1CCC(CN2CCC(c3cn(CC(=O)N4CCCCC4)c4ccccc34)CC2)CC1.O=C(O)C(F)(F)F | 100% | 65% | 52%
S=C(NCCc1ccc(Cl)cc1)NC1CCC(CN2CCC(c3c[nH]c4ccccc34)CC2)CC1 (stereo not drawn) | 100% | 84% and 34% | 42% and 37%
Br.CC(Cc1ccc(CSC(C)C)cc1)NCC(O)c1cccc(Cl)c1 (stereo not drawn) | 98% | 98% | 11%
COC(=O)c1ccc(CC(C)NCC(O)c2cccc(C(F)(F)F)c2)cc1C (stereo not drawn) | 93% | 74% | 6%
CC[C@H]1CN2CC[C@H]1C[C@H]2[C@H](O)c1ccnc2ccc(O)cc12.Cl | 99% | 2% | 11%
Cc1c(C(=O)N[C@@H](C)c2ccccc2)c2cc(O)c(Br)cc2n1C1CCCCC1 | 98% | 95% | 4%

Structure (SMILES) | Inhibition [1] | Inhibition [2] | Inhibition [3]
CC[C@H]1CN2CC[C@@H]1C[C@@H]2[C@@H](O)c1cc(-c2ccc(F)cc2)nc2ccc(OC)cc12.Cl | 98% | 64% | 18%
Cc1ccc(CC(C)NCC(O)c2cccc(Br)c2)cc1 (stereo not drawn) | 99% | 97% | 7%
CC[C@H]1CN2CC[C@H]1C[C@H]2C(O)c1cc(OC)nc2ccccc12 (stereo partly drawn) | 100% | 98% | 0%
C=C[C@H]1CN2CC[C@@H]1C[C@H]2[C@H](O)c1cc(-c2ccc(F)cc2)nc2ccc(OC)cc12.Cl | 99% | 98% | 5%
Cc1ccc2[nH]cc(C3CCN(CC4CCC(NC(=O)/C=C/c5ccc(Cl)c(Cl)c5)CC4)CC3)c2c1 (stereo not drawn) | 100% and 94% | 86% and 46% | 37% and 29%
Cl.c1ccc2c(NCCCCCCCCCNc3c4ccccc4nc4ccccc34)c3ccccc3nc2c1 | 100% | 95% | 99%
CC(=O)C1(c2ccccc2)CCN(CCC2(c3ccc(Cl)c(Cl)c3)CN(C(=O)CC(C)C)CCO2)CC1 (stereo not drawn) | 92% | 94% | 7%
CC(Cc1ccc(SCCSc2ccccc2)cc1)NCC(O)c1cccc(Cl)c1 (stereo not drawn) | 98% | 96% | 4%
Cc1ccc(CC(C)NCC(O)c2cccc(C(F)(F)F)c2)cc1.O=C(O)/C=C/C(=O)O (stereo not drawn) | 100% | 54% | 5%
COC(=O)c1ccc(CC(C)NCC(O)c2ccc(Cl)c(Cl)c2)cc1 (stereo not drawn) | 87% | 33% | 0%
Cc1cc(CN2CCN(CCOC(c3ccccc3)c3ccccc3)CC2)ccc1O | 97% | 96% | 9%
COC(=O)c1ccc(CC(C)NCC(O)c2cccc(C(F)(F)F)c2)cc1.Cl (stereo not drawn) | 97% | 87% | 0%
Cc1cc2ccc(CNCCc3ccccc3Br)cc2nc1N.Cl | 100% | 48% | 0%
COc1cc2nc(N(C)C3CCN(Cc4ccccc4)CC3)nc(N)c2cc1OC | 99% | 93% | 19%
CCOC(=O)CCCN1C(=O)CN=C(c2ccccc2)c2cc(Cl)ccc21 | 97% | 47% | 54%
CC[C@H]1CN2CC[C@H]1C[C@H]2[C@H](O)c1cc(N2CCCC(C(=O)N(CC)CC)C2)nc2ccc(OC)cc12 (stereo partly drawn) | 100% | 99% | 0%
CCN1CCC(N2CCC(n3c(C)nc4cc(C(F)(F)F)ccc43)CC2)CC1 | 93% | 16% | 6%
CC(Cc1ccc(OCCCCOc2ccccc2)cc1)NCCCc1nc2ccccc2[nH]1 (stereo not drawn) | 97% | 67% | 99%
C/C=C1\CN2CC[C@H]1C[C@H]2[C@H](O)c1ccnc2ccc(O)cc12 | 98% | 0% | 0%

Source: ChEMBL document CHEMBL1157539, “Thousands of chemical starting points for antimalarial lead identification” (Nature, 2010)
